This is an account of results in PubChem BioAssay (NCATS).

Assay [1] in a line: AP1 Signaling Pathway (AID 357; active = well fitted curve in either direction with a large enough effect, not every such curve was filed as active;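 note: ME-180 reporter cells stimulated with EGF at its EC50 level; % is set by controls: 0 for no effect and ±100 for the full control effect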). The conditions noted are these: ME-180 AP-1-bla reporter, EGF-induced, beta-lactamase ratio, 5 h; at 7.69 µM (top of the series) unless noted. The gist of the method: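 First, ME-180 AP-1-bla cells were cultured overnight at 37 °C in low-serum Opti-MEM. Next, titrated compounds with EC50 EGF were incubated 5 hours. Finally, CCF4 was added for 2.5 hours and the 460/530 nm ratio recorded.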

Assay [2] can be described thus: NFAT Signaling Pathway (AID 444; active = well fitted curve in either direction with a large enough effect, not every such curve was filed as active;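 note: carbachol stimulus at about its EC50 of 1 µM final; % is set by controls: 0 for no effect and ±100 for the full control effect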). The conditions noted are these: Jurkat NFAT-bla M1, carbachol, beta-lactamase ratio, 5 h; at 7.69 µM (top of the series) unless noted. The method, boiled down:
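Jurkat cells with NFAT-driven β-lactamase reporter and co-expressed M1 receptor, stimulated with carbachol (final 1 uM, ~EC50), compound titration, 5 h at 37 °C. CCF4 loaded 1 h at RT; 460/530 nm ratio gave %activity and AC50.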

A short description of assay [3]: Stat Signaling Pathway (AID 446; active = well fitted curve in either direction with a large enough effect, not every such curve was filed as active;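 note: ME-180 cervical cancer cells given 40 pM IL-6 alongside compound; SIE-controlled beta-lactamase reporter measured as 460/530 nm FRET emission ratio; % is set by controls: 0 for no effect and ±100 for the full control effect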). The conditions noted are these: ME-180 (cervical carcinoma) SIE beta-lactamase reporter, IL-6 stimulated, 5 h; at 7.69 µM (top of the series) unless noted. The method, boiled down:
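Normalization used AC90 stimulation (300 pM IL-6) and AC90 inhibition (125 nM pan-JAK inhibitor at 40 pM IL-6). The underlying signal is SIE-driven beta-lactamase in ME-180 cells after 5 h IL-6 exposure with compound.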

Assay [4] concerns the target Glucocorticoid receptor (Homo sapiens) (UniProt P04150). Kind of assay: GR-GFP Redistribution (AID 450;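 active = compounds whose dose series gives a full or clear partial fitted curve of increased nuclear translocation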; note: potency is the fitted concentration of half-maximal effect). The conditions noted are these: U2OS GR-GFP nuclear translocation, laser cytometry, 2 h.
The target is the same in assay [5]. Briefly: GR-EFC Redistribution (AID 451; calls by dose curve; note: potency is the fitted concentration of half-maximal effect). The conditions noted are these: CHO-K1 GR-EFC translocation, beta-gal luminescence, 2 h. The method, boiled down: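 CHO-K1 cells expressing nuclear EA and GR-ED fragments of b-gal; compounds titrated up to 46 uM final, 2 h at 37 C. GR nuclear translocation read as complemented b-gal luminescence after 1 h RT detection.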

In assay [6] the target is Mitogen-activated protein kinase 10 (Mus musculus) (UniProt Q61831). Kind of assay: JNK3 AlphaScreen Assay (AID 530; active = well fitted curve in either direction with a large enough effect, not every such curve was filed as active;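 note: kinase came from lysate of stimulated human HepG2 cells; signal reports phosphorylation of biotinylated GST-cJun 1-79 at Ser73 with 10 µM ATP; % is set by controls: 0 for no effect and ±100 for the full control effect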). The gist of the method:
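Activity was read by AlphaScreen after JNK3-containing HepG2 lysate (cytokine pre-activated) phosphorylated biotinylated GST-cJun with 10 uM ATP at room temperature. Phospho-Ser73 cJun antibody with Protein-A acceptor beads provided detection.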

For assay [7], the target named is 3',5'-cyclic-AMP phosphodiesterase 4B (Homo sapiens) (UniProt Q07343). Kind of assay: qHTS Assay for Inhibitors of PDE-IV (AID 607; active = well fitted activation curve with a large enough effect in the main read-out, with a control signal flat, not every such curve was filed as active; note: % of control where 0% means no effect). The method, boiled down: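 HEK293 ACTOne cells with CNG channel (1000/well), endogenous PDE4; membrane potential dye, compounds up to 22.9 uM final. Fluorescence Ex 535/Em 590; RO 20-1724 (100 uM final) as reference.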
Background: qHTS replaces the single test concentration by a dilution series.

Assay [8] in a line: qHTS Assay for Lipid Storage Modulators (AID 1519; calls by dose curve). The conditions noted are these: Drosophila S3 cells, BODIPY lipid droplet/cell ratio, laser cytometry, cells loaded with oleic acid. The gist of the method:
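Cells seeded at 5,000 per well were treated with compounds over a concentration series and loaded with oleic acid (400 uM, as added). Lipid droplet fluorescence (488 nm excitation, 500-530 nm channel) was read by laser-scanning cytometry and normalized to 20 uM Triacsin C.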

Assay [9] addresses Ubiquitin carboxyl-terminal hydrolase 1 (Homo sapiens) (UniProt O94782). Kind of assay: Inhibitors of USP1/UAF1: Pilot qHTS (AID 504865).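 Note: rhodamine fluorescence freed from ubiquitin-rhodamine substrate followed over time; top concentration of the series differs between compounds; % is set by controls: 0 for no effect and ±100 for the full control effect; nearly all actives have a fitted effect of over 35% in size.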 The gist of the method:
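1nM USP1/UAF1 + cpd, 15 min RT; start w/ Ub-Rho 150nM final; kinetic FL 480/540 nm, 6 reads q60 s. Buffer 50mM HEPES pH 7.8, 0.5mM EDTA, 1mM TCEP, 0.01% Tween-20, 0.1 mg/ml BSA.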

In assay [10] the target is Cytochrome P450 3A4 (Homo sapiens) (UniProt P08684). Briefly: qHTS Assay for Inhibitors and Substrates of Cytochrome P450 3A4 (AID 884). Note: nearly all actives have a fitted effect of over 50% in size. Note: potency is the fitted concentration of half-maximal effect. The gist of the method:
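Luminescent readout of luciferin produced by CYP3A4 (20 nM) dealkylation of Luciferin-PPXE, 25 uM (its KM). NADPH-driven reaction ran 60 min at RT after 10 min compound preincubation; data scaled to 57 uM ketoconazole as 100% inhibition.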

Assay [11] in a line: Confirmation and Secondary Assay for Modulators of Hemoglobin Beta Chain Splicing at IVS2 705 locus (AID 930).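 Note: HeLa cells stably expressing the EGFP-705 splicing reporter; GFP fluorescence per well restored by corrected splicing of the IVS2-705 intron in EGFP; % of control where 0% means no effect.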 The gist of the method: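 HeLa EGFP-705 reporter; 500 cells/well, o/n 37C 5% CO2; cpd 2 d; 488 ex/500-520 em laser scan; total peak GFP intensity/well. Ref: 500 nM […] antisense PNA.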
In assay [12] the target is Rap guanine nucleotide exchange factor 3 (Homo sapiens) (UniProt O95398). Kind of assay: Confirmatory qHTS for antagonist of cAMP-regulated guanine nucleotide exchange factor 3 (EPAC1) (AID 1645880).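 For activity, negative = inhibition: plate controls were DMSO only for no effect and full effect of the ATA control for full effect.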 Note: nearly all actives have a fitted effect of over 55% in size. Note: potency is the fitted concentration of half-maximal effect. The method, boiled down:
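Released BODIPY-GDP fluoresces less than Rap1-bound BODIPY-GDP; the signal is followed at 480/540 nm at 5-min intervals over 30 min, after 5 min at room temperature. Reactions contain 100 nM EPAC1, 250 nM RAP1B-BODIPY-GDP and 50 uM GDP; results are normalized to ATA and DMSO.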

For assay [13] the target is unchanged. Briefly: Confirmatory qHTS for agonist of cAMP-regulated guanine nucleotide exchange factor 3 (EPAC1) (AID 1645881).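 Note: EPAC1 catalysed release of BODIPY-GDP from Rap1B seen as fluorescence loss; 100% = effect of cAMP agonist control; nearly all actives have a fitted effect of over 75% in size.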
Assay [14] has as its target Rap guanine nucleotide exchange factor 4 (Homo sapiens) (UniProt Q8WZA2). Kind of assay: Confirmatory qHTS for agonist of cAMP-regulated guanine nucleotide exchange factor 4 (EPAC2) (AID 1645884).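 Note: nucleotide exchange releases bodipy-GDP from Rap1 and this lowers its fluorescence; % is set by controls: 0 for no effect and ±100 for the full control effect; nearly all actives have a fitted effect of over 65% in size.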
For assay [15] the target is unchanged. Briefly: Confirmatory qHTS for antagonist of cAMP-regulated guanine nucleotide exchange factor 4 (EPAC2) (AID 1645885). Note: nearly all actives have a fitted effect of over 25% in size. Note: potency is the fitted concentration of half-maximal effect.
Assay [16] has as its target Lysosomal acid glucosylceramidase (Homo sapiens) (UniProt P04062). Briefly: Glucocerebrosidase-p2 (AID 348; in the data active = potency below about 10 µM; note: potency is the fitted concentration of half-maximal effect). The conditions noted are these: purified GBA, blue fluorogenic substrate, 40 min. The method, boiled down: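 Normal human glucocerebrosidase (0.2 nM) with blue fluorogenic substrate (80 uM final) in citrate/phosphate pH 5.9 with 10mM sodium taurocholate, 0.01% tween-20; 40 min RT, NaOH/glycine stop; fluorescence Ex 365/Em 440; AC50 from a titration from 0.6 nM upwards.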

The target of assay [17] is Cytochrome P450 1A2 (Homo sapiens) (UniProt P05177). Kind of assay: p450-cyp1a2 (AID 410; calls by dose curve; note: potency is the fitted concentration of half-maximal effect). The gist of the method: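 O-Demethylation of luciferin 6' methyl ether by human CYP1A2 is monitored as luciferase luminescence. Substrate sits at Km (100uM); enzyme is 20nM. Values are scaled to 57 uM furafylline as maximal inhibition.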
For assay [18], the target named is Cytochrome P450 3A4 (Homo sapiens) (UniProt P08684). Briefly: qHTS Assay for Activators of Cytochrome P450 3A4 (AID 885). Note: nearly all actives have a fitted effect of over 65% in size. The gist of the method: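 Human CYP3A4 dealkylates Luciferin-PPXE to luciferin, which luciferase detection converts to light. Substrate was at its KM (25uM), buffer 200mM KPO4, reaction 60 min at RT.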
The nature of assay [19]: Primary qHTS for small molecule stabilizers of the endoplasmic reticulum resident proteome: Secreted ER Calcium Modulated Protein (SERCaMP) assay (AID 1508630). Note: % is set by controls: 0 for no effect and ±100 for the full control effect. The method, boiled down:
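The SH-SY5Y reporter protocol was run at 3 concentrations up to 38.3 uM (primary) or 11 concentrations (follow-up): 16 h compound, 100 nM thapsigargin for 4 h, then extracellular luciferase luminescence.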

Assay [20] in a line: Confirmation and Secondary Assay for Modulators of Hemoglobin Beta Chain Splicing at IVS2 654 locus (AID 910).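 Note: HeLa cells stably carrying EGFP split by mutant beta-globin IVS2-654 intron; % of control where 0% means no effect.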 The gist of the method:
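HeLa cells stably expressing EGFP interrupted by β-globin IVS2-654 intron, seeded overnight in Opti-MEM/2% FCS, then treated 2 days at 37 °C. Restored splicing read as total peak GFP intensity per well by laser scanning cytometry (488 nm excitation, 500–520 nm emission); 500 nM antisense PNA as control.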

Setting [21] is: measured here: cell count channel max response.
Where [22] appears, read: measured here: lipid channel max response.

Values joined by “and” are separate entries in the source; they are usually repeats but may differ in a detail not shown here. Identical values can stand only once. Inconclusive results are not listed. Active and inactive are the calls of the source. Unless noted, calls come from the whole dose curve; as a rule, active = well fitted curve in the direction sought with a large enough effect; inconclusive = small, poorly fitted or top-dose-only effect, or another doubt; inactive = no such curve, though single readings can be large; an effect the other way counts as inactive or inconclusive. Where only a bound is given, the exact number is not on record here.

Chain of Rap guanine nucleotide exchange factor 3 (Homo sapiens) (O95398 whole entry, looked up): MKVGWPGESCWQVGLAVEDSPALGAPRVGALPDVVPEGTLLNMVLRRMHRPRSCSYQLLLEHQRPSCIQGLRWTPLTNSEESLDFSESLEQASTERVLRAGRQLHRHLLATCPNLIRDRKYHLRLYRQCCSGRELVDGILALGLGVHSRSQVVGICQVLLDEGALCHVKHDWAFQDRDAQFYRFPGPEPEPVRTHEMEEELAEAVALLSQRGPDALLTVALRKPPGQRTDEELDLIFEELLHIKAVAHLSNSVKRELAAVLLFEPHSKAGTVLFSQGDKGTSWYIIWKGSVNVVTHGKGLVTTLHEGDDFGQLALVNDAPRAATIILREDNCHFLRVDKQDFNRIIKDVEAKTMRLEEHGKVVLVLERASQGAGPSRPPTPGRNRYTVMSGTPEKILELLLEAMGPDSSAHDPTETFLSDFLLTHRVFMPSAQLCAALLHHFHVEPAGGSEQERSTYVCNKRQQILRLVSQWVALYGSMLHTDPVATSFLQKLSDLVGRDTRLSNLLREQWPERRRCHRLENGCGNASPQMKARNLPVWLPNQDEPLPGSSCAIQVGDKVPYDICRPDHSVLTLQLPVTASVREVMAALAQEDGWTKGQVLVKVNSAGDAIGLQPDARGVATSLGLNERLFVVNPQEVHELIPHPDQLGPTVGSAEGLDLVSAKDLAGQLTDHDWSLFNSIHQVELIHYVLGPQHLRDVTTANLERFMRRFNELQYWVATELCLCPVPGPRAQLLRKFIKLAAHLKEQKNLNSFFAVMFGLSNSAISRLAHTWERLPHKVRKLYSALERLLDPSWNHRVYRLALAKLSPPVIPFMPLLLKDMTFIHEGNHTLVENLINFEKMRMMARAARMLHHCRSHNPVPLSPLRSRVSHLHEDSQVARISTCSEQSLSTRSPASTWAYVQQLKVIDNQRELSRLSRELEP
Chain of Rap guanine nucleotide exchange factor 4 (Homo sapiens) (Q8WZA2 whole entry, looked up): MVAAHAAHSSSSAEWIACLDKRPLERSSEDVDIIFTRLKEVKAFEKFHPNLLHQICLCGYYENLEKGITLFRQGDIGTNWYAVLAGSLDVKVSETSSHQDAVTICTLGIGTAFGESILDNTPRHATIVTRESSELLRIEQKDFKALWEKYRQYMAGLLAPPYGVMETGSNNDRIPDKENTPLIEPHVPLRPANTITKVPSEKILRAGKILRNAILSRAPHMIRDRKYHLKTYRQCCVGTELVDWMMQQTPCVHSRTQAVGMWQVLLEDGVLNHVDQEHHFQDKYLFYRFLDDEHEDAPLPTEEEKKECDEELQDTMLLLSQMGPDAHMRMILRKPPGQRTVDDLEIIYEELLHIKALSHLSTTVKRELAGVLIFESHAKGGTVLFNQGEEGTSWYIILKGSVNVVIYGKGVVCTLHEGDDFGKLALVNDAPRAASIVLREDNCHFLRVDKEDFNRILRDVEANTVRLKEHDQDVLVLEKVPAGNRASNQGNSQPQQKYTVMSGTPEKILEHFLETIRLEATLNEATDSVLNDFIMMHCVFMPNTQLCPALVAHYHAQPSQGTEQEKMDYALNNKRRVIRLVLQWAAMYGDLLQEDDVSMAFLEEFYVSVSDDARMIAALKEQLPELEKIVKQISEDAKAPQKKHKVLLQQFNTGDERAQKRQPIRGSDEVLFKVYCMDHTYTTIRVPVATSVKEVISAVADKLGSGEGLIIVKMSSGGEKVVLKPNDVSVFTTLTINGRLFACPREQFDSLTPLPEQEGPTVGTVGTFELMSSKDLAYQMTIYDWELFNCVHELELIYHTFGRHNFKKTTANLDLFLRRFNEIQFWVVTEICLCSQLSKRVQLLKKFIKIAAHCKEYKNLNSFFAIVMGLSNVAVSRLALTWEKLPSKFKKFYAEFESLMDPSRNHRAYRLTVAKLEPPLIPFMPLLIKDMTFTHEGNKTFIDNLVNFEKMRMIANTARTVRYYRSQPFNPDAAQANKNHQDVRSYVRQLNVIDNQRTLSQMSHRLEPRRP
Chain of Cytochrome P450 3A4 (Homo sapiens) (P08684 whole entry, looked up): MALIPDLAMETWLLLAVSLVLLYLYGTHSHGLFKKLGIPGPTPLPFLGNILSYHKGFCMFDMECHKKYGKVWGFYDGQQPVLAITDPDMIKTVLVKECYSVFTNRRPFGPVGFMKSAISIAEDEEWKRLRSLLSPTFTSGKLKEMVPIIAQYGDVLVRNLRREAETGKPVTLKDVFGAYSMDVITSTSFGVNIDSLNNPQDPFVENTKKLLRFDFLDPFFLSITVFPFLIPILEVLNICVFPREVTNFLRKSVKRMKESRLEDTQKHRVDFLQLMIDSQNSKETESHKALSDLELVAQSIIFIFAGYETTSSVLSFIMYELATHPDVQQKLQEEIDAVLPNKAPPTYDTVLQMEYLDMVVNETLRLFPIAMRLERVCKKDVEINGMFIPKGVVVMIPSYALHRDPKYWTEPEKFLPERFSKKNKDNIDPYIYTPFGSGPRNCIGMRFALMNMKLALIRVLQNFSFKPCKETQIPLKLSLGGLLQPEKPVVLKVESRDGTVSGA
Chain of Cytochrome P450 1A2 (Homo sapiens) (P05177 whole entry, looked up): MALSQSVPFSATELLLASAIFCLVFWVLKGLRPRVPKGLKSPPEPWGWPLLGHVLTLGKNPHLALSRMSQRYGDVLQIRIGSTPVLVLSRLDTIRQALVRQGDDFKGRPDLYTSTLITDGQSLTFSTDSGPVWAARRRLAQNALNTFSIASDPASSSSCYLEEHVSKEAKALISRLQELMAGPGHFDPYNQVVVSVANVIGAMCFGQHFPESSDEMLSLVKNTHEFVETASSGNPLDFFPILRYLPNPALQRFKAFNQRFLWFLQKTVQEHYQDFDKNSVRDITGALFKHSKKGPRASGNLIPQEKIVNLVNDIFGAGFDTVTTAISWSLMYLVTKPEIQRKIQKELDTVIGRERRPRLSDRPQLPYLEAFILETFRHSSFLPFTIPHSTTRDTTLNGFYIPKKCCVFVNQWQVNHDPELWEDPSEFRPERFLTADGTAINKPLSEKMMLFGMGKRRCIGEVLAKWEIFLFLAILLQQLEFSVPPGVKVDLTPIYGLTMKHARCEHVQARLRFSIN
Chain of 3',5'-cyclic-AMP phosphodiesterase 4B (Homo sapiens) (Q07343 whole entry, looked up): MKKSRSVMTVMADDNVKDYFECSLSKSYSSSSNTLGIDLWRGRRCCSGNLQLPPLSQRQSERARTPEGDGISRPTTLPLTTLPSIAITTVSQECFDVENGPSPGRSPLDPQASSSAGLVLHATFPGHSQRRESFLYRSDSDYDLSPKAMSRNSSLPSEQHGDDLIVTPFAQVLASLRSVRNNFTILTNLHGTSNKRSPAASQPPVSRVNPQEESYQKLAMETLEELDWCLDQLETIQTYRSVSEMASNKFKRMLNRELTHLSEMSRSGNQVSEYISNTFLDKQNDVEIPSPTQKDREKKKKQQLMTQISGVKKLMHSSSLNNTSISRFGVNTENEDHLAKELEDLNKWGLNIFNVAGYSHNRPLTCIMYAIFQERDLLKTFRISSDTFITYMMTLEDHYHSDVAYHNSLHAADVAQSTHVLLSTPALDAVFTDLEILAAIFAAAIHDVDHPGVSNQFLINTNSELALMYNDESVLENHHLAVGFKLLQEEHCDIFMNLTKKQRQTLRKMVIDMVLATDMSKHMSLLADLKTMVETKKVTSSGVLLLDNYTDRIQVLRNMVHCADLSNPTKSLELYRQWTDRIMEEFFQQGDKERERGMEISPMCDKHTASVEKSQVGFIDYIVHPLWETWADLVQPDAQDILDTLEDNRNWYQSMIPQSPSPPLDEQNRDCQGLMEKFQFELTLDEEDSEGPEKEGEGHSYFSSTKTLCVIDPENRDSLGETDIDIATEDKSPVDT
Chain of Glucocorticoid receptor (Homo sapiens) (P04150 whole entry, looked up, the tested form may be a part): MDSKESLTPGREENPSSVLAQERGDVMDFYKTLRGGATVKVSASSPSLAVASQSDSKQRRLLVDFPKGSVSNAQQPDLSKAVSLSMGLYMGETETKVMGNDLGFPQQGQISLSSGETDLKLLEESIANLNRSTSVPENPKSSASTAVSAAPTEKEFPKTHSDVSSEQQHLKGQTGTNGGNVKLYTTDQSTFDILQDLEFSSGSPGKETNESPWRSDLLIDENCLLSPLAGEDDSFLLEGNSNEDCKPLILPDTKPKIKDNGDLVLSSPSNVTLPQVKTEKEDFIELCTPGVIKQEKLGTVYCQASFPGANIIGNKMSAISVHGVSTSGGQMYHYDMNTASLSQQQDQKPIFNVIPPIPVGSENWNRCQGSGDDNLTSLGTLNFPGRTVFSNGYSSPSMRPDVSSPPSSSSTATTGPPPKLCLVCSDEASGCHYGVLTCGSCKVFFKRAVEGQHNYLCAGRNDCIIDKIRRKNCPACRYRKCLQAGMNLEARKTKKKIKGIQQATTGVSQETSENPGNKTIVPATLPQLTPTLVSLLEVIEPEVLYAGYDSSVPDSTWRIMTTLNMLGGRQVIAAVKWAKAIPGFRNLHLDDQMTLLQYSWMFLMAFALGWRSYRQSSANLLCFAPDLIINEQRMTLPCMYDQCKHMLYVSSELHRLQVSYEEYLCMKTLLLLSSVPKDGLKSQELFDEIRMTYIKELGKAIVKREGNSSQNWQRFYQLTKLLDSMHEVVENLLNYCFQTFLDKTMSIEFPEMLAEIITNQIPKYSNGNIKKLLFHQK
Chain of Lysosomal acid glucosylceramidase (Homo sapiens) (P04062 whole entry, looked up): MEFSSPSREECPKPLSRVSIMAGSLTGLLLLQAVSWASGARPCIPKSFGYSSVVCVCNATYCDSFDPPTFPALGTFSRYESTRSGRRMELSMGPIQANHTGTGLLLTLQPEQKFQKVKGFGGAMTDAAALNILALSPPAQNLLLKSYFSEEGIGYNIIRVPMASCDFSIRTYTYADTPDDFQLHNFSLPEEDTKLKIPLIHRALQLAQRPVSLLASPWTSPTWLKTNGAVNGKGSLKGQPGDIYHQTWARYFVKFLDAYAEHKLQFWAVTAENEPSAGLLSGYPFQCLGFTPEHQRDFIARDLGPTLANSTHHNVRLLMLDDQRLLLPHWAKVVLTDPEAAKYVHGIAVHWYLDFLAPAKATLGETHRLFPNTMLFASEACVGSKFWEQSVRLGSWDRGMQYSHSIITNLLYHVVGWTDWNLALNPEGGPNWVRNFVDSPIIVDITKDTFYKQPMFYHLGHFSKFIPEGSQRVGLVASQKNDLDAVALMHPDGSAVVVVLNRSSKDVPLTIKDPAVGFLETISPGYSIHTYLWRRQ

Turning to `N[C@H](Cn1ccc(=O)c(O)c1)C(=O)O`, the activity change, negative = inhibition was 2.81% [at 17.2 µM] (inactive) in [1], -2.41% [at 17.2 µM] (inactive) in assay [2], -2.4% (inactive) in [8] (at 25.7 µM (top of the series)) and -2.6% (inactive) in assay [8] (at 57.5 µM (top of the series)). In addition, in assay [3], the activity, negative = inhibition was 3.76% [at 17.2 µM] (inactive). For the same compound, the Potency in assay [4] was > 20.6 µM (inactive) and > 46 µM (inactive); in assay [5], > 20.6 µM (inactive) and > 46 µM (inactive). The Potency result in assay [6], in assay [7] and in assay [9] was “inactive” in each case. In addition, the max response is -5.27% and -11.5% in [8] (setting [21]); -7.92% and -12.4% in assay [8] (setting [22]).

Take `NC(Cc1ccc(O)c(O)c1)C(=O)O` (stereo not given): the Potency result in [10], in [13] and in assay [14] was “inactive” in each case. For the same compound, the compound was classed as inactive in assay [11]. For the same compound, the activity change, negative = inhibition in [8] (at 57.5 µM (top of the series)) is 11.6% (inactive). For the same compound, the max response in assay [8] (setting [21]) turned out to be 4.16%; in assay [8] (setting [22]) it was 20.4%. Further, the Potency in assay [12] was 1.4 µM (active); in [15], 44.1 µM (active).

Consider `COc1ccc2[nH]cc(CCNc3ncnc4ccc(-c5ccc6c(c5)OCO6)cc34)c2c1`, for which the Potency in assay [16] was > 11.4 µM (inactive); in assay [17], 0.631 µM (active); in [5], > 46 µM (inactive); in assay [10], 2 µM (active). Moreover, the activity change, negative = inhibition is -23.8% (inactive) in assay [2] and 2.76% (inactive) in assay [8] (at 57.5 µM (top of the series)). Also, the activity, negative = inhibition in [3] was -24.8% (inactive). Further, the Potency result in assay [6], in assay [7], in assay [18], in assay [12], in assay [13] and in assay [14] was “inactive” in each case. Moreover, the Potency entry in assay [15] is “inactive”. Moreover, the figures for the max response in assay [8] (setting [21]) and in assay [8] (setting [22]) were -4.39% and -5.39%, respectively.

Turning to `CCCC[P+](CCCC)(CCCC)Cc1ccc(NC(=O)[C@@H](Cc2ccc3ccccc3c2)NC(=NC2CCCCC2)NC2CCCCC2)cc1`, the Potency in assay [17] was 31.6 µM (active); in assay [4] it was > 46 µM (inactive); in assay [5] it was > 46 µM (inactive). Further, the Potency entry in [18] was “inactive”. For the same compound, in assay [19], the result was inactive.

With `COC(=O)N1CCC2(CCN(C(=O)Nc3cccc(F)c3)CC2)CC1`, the activity change, negative = inhibition is -21.3% (inactive) in assay [1] and -11.6% (inactive) in assay [2]. The activity, negative = inhibition in assay [3] was 22.8% (inactive). In addition, in assay [5], the Potency was > 46 µM (inactive). Moreover, the Potency result in [6] and in assay [7] was “inactive” throughout. Further, the outcome in assay [19] was inactive.

`COc1ccc(Oc2ncc3nc(-c4ccccc4)c(=O)n(Cc4cccs4)c3n2)cc1`: the activity change, negative = inhibition in assay [1] is -8.46% (inactive). Also, the activity, negative = inhibition in [3] was -3.78% (inactive). Also, the results for the Potency in assay [4] and in assay [5] were > 9.22 µM (inactive) and > 46 µM (inactive), respectively. Besides, the Potency result in [6] and in [7] was “inactive” each time. Besides, in assay [19], the outcome was inactive.

Consider `C=CCNC(=O)c1cc([N+](=O)[O-])cc2c(=O)[nH]c(Nc3ccc(Cl)c(Cl)c3)nc12`, for which the Potency result in assay [18] was “inactive”. Besides, the outcome in assay [19] was inactive.

Regarding `C=CCc1ccc(OC(=O)c2ccccc2)c(OC)c1`, the Potency in assay [10] is 5.01 µM (active). The Potency entry in [18], in [20], in [12], in assay [13] and in [14] was “inactive” in each case. Further, the compound was classed as inactive in [11]. The figures for the activity change, negative = inhibition in assay [8] (at 57.5 µM (top of the series)) and in assay [15] were 6.62% (inactive) and -4.91% [at 12.7 µM] (inactive), respectively. Also, the max response in assay [8] (setting [21]) was determined as 5.85%; in [8] (setting [22]) it was 15.6%.

As for `Cc1cc(C)c(S(=O)(=O)Nc2ccccc2C(F)(F)F)c(C)c1`, the Potency in assay [17] was 31.6 µM (active); in assay [4], > 46 µM (inactive); in assay [5], > 46 µM (inactive); in assay [10], 2.51 µM (active). Further, the Potency entry in [18] is “inactive”. The result in [19] was inactive.
